Source: PubChem (National Center for Advancing Translational Sciences (NCATS))
JMJD2A Tudor – blocks the human JMJD2A Tudor domain. O75164. AlphaScreen JMJD2A-Tudor / H3K4me3 peptide binding. Potency, µM (highest dose often 114 µM), for the others: top-dose activity change, negative = inhibition, hits mostly inhibitors. hit rate 4.4% among 390,000; note: % is set by controls: 0 for no effect and ±100 for the full control effect; nearly all actives have a fitted effect of over 50% in size
BAZ2B block – blocks human BAZ2B; AlphaScreen BAZ2B-H3K14Ac peptide displacement; Q9UIF8; AID 504333; Potency, µM (highest dose often 114 µM), for inactives: at the top dose activity change, negative = inhibition, actives largely listed as inhibitors; hit rate 4.4% among 360,000; note: % is set by controls: 0 for no effect and ±100 for the full control effect; nearly all actives have a fitted effect of over 60% in size
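In this displacement format the biotinylated H3(5-23) peptide acetylated at Lys14 serves as ligand at 50 nM, with BAZ2B at 50 nM in PBS pH 7.4 containing 0.01% Tween-20. Donor and acceptor beads are 10 ug/mL final.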
HP1b chromo inh – HP1-beta chromodomain-methylated histone interaction inhibition; Potency, µM (doses to about 114 µM), for the others: at the highest dose activity change, negative = inhibition, most hits filed as inhibitors; AID 540317; AlphaScreen HP1-beta / biotin-H3K9me3 peptide binding; P83916; hit rate 0.56% among 390,000; note: nearly all actives have a fitted effect of over 70% in size
Target sequence (P83916 whole entry, looked up): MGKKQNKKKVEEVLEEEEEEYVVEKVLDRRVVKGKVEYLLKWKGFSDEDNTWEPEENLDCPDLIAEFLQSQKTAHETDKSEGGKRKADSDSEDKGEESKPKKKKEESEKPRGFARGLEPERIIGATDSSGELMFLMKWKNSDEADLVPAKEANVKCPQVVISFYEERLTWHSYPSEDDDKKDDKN
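Compound inhibition of the preformed complex between 50 nM HP1-beta and 50 nM biotinylated H3K9me3 peptide was read by AlphaScreen. Buffer was PBS pH 7.4 with 0.01% Tween-20. Incubations ran 30 min at room temperature, with 10 ug/mL donor/acceptor beads.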
G9a block – G9a (human) methyltransferase inhibition | Q96KQ7 | G9a H3K9 monomethylation, AlphaScreen, 2 h | AID 504332 | Potency, µM (highest dose often 102 µM), for inactives: at the top dose activity, negative = inhibition, hits mostly inhibitors | hit rate 8.8% among 350,000; note: % is set by controls: 0 for no effect and ±100 for the full control effect; nearly all actives have a fitted effect of over 75% in size
Target sequence (Q96KQ7 913-1193 limits assumed): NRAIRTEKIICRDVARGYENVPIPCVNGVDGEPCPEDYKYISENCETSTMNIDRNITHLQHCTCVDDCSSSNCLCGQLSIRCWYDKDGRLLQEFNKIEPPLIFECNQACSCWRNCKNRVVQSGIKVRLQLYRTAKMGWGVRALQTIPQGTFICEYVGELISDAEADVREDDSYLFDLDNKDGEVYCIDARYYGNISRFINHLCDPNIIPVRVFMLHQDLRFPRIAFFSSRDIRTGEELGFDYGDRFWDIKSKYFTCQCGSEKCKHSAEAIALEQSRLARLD
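Quantitative HTS format: methyltransferase activity on a biotin-tagged H3K9 peptide is measured by AlphaScreen, using a rabbit anti-monomethyl-H3K9 antibody with streptavidin donor and anti-IgG acceptor beads. Final levels are 20 nM enzyme, 500 nM peptide, 20 uM SAM; 2 h RT.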
TDP1 inh – TDP1 (human) enzyme inhibition; recombinant TDP1, AlphaScreen DNA substrate cleavage; Potency, µM (top dose mostly 130 µM), without a hit: top-dose activity change, negative = inhibition, hits mostly inhibitors; hit rate 0.28% among 350,000; AID 485290; note: % is set by controls: 0 for no effect and ±100 for the full control effect; nearly all actives have a fitted effect of over 40% in size
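Signal: AlphaScreen proximity between streptavidin donor and anti-FITC acceptor beads on intact substrate. Reaction: Tdp1 1 nM, substrate 15 nM final, 5 min RT after 15 min compound preincubation.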
Sfp inh – blocks B. subtilis Sfp PPTase activity; Biochemical Sfp PPTase activity, qHTS; Q9F4F7; Potency, µM, without a hit: largest response in the series, negative = inhibition, actives largely listed as inhibitors; hit rate 3.5% among 310,000; AID 1490;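 note: the enzyme is Sfp with the accession as filed and its product quenches rhodamine fluorescence; 0% = enzyme reaction without inhibitor and -100% = no enzyme wells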
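Compounds were incubated with enzyme (final 15 nM) for 15 min at room temperature before substrate addition started the reaction. Fluorescence at 525 nm excitation, 598 nm emission was recorded immediately and after 30 minutes.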
* marks the source's active call; other numbers are inactive results; ? = inconclusive; . = no result given; ! = not active in a repeat; [ ] = dose if it differs, or a comment. Sampled rows, rich in hits. Any-hit rate of the full collection: about 12%. Calls come from the whole dose curve; as a rule, active = well fitted curve in the direction sought with a large enough effect; inconclusive = small, poorly fitted or top-dose-only effect, or another doubt; inactive = no such curve, though single readings can be large; an effect the other way counts as inactive or inconclusive. Potency is the fitted concentration of half-maximal effect.

SMILES | JMJD2A Tudor | BAZ2B block | HP1b chromo inh | G9a block | TDP1 inh | Sfp inh
COc1cccc(Nc2ncc3nc(CCc4ccccc4)c(=O)n(C)c3n2)c1 | . | . | . | 6%[0.501 µM] | . | 12%
O=C(Nc1ccccc1)C1CCCN1/C=C/C(=O)C(F)(F)F (stereo unspecified) | -5% | -1% | 46% | 4% | 3% | 18%
CCN(CC)C(=O)CN1C(=O)COc2ccc(S(=O)(=O)N3CCOCC3)cc21 | 6% | -6% | 30% | 5%[59 µM] | -2% | .
Cc1ccccc1-c1nnc(SCC(=O)N2CCCCC2)o1 | 12% | 3% | 12% | ? | -2%[12.3 µM] | .
O=C(CCS(=O)(=O)c1cccc2nonc12)Nc1ccc(Br)cc1 | 79µM*! | -1% | 5% | 8% | -6% | 12%
O=C(CN1c2ccccc2Sc2ccccc21)NNC(=S)Nc1ccc(Cl)cc1 | ? | ? | ? | 28µM* | . | 5%
CCN(CC(=O)Nc1ccc(S(=O)(=O)N2CCOCC2)cc1)Cc1ccccc1 | -10% | 15% | 1% | -34%[12.7 µM] | . | .
C/C(=N\Nc1nc2c(s1)CCCC2)c1ccccc1 | ? | 45µM* | ? | ? | 13% | ?
CCOc1ccccc1NC(=O)COc1coc(CN2CCCc3ccccc32)cc1=O | ? | ? | -20% | 50µM* | 3% | .
Cn1c(=O)n(C)c2cc(NS(=O)(=O)c3ccccc3)c(NCc3ccccc3)cc21 | ? | 50µM* | ? | 11µM* | 10% | .
CCN(CC)CCN(C(=O)CCS(=O)(=O)c1ccccc1)c1nc2cc3c(cc2s1)OCO3 | -23% | -14% | 46% | 45µM* | 5% | -12%
Cc1cc(-c2ccc(N=Nc3ccc4c(S(=O)(=O)O)cc(S(=O)(=O)O)c(N)c4c3O)c(C)c2)ccc1N=Nc1ccc2c(S(=O)(=O)O)cc(S(=O)(=O)O)c(N)c2c1O | . | . | . | ? | 24%[56.1 µM] | 10µM*!
COc1cc2nc(SCc3ccc(C(F)(F)F)cc3)n(Cc3cccs3)c(=N)c2cc1OC | 15% | -6% | 29% | 21%[59 µM] | 6% | 9%
Cc1ccc(CNS(=O)(=O)c2cc3c4c(c2)C(C)C(=O)N4CCC3)cc1 (stereo unspecified) | -4% | -11% | 48% | 19% | 5% | 13%
CC1CCCCN1C(=O)CSc1c2c(nc3cc(Cl)ccc13)CCCC2 (stereo unspecified) | -8% | -5% | 63% | -1%[59 µM] | 6% | .
CC1=C(C(N)=O)C(c2ccco2)C(C(N)=O)=C(C)N1 | -2% | ? | 41% | 56µM* | -2% | ?
O=C(Cc1ccc2c(c1)CCCC2)Nc1ccccc1Br | 25% | -5% | -18% | 45µM* | -4% | -2%
COC(=O)[C@]1(C)N[C@H](CN(C)S(=O)(=O)c2ccc(C)cc2)[C@@H]2C(=O)N(C)C(=O)[C@@H]21 | 79µM* | . | 20% | . | -17% | .
O=C1CC(C(=O)Nc2cc(Cl)ccc2Cl)n2ncnc2N1 (stereo unspecified) | -5% | 5% | 55% | 10µM* | -3% | 17%
O=C(CS(=O)(=O)c1cccc2nsnc12)Nc1ccc(F)cc1 | -18% | -4% | 8%[57 µM] | 11%[59 µM] | 7% | .
O=C(CN1CCN(C(=O)c2ccccc2)CC1)Nc1cccc(S(=O)(=O)N2CCCC2)c1 | -17% | 11% | 22% | ? | -13% | .
COc1cc(/C=C2\SC(=S)N(C(C(=O)O)c3ccccc3)C2=O)cc(OC)c1OC (stereo unspecified) | -31% | ? | -16% | ? | . | 50µM*
COc1cc(NC(=O)C2CCCN(S(=O)(=O)c3ccc4c(c3)oc(=O)n4C)C2)c(C(=O)O)cc1OC (stereo unspecified) | -7% | -3% | 50% | -2%[59 µM] | -1% | .
Cc1ccc(CN(C(=O)COc2cccc(Cl)c2)c2ccccn2)o1 | -10% | 3% | 28% | 7%[59 µM] | 2% | .
CCN1C(=O)c2cccc3c(N)ccc(c23)C1=O | 3% | 3% | 58% | 50µM* | . | -14%
COC(=O)C(NC(=O)c1ccccc1)(Nc1nccs1)C(F)(F)F (stereo unspecified) | -24% | 0% | 26% | -1% | -5% | 2%
